Laboratory results: article PMC7826789 (International Journal of Molecular Sciences, 2021)

These compounds were tested on IRAK4. Details: Compound Concentration (nM):1000.
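Also: KINOMEscan scanMAX binding as percent activity remaining versus control; lower means stronger binding.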

Percent Control, inactive:
COc1ccc2c(-c3ccnc(Nc4cccc(OC(F)(F)F)c4)n3)cnn2n1 [GW810372X] 100%
CCS(=O)(=O)c1ccc(OC)c(Nc2ncc(-c3cccc(OC)c3)o2)c1 [GW580509X] 100%
CC1=C(C(=O)Nc2ccc3[nH]ncc3c2)C(c2ccc3ccccc3c2)CC(=O)N1 (stereo not shown) [GSK270822A] 100%
COc1cccc(-c2c[nH]c3c(N/N=C/c4ccncc4)ncnc23)c1 [GW814408X] 59%
Cl.O=C(Nc1ccc(Oc2ccc3[nH]c(NC(=O)c4ccco4)nc3c2)cc1)Nc1cc(C(F)(F)F)ccc1F [GW683134A] 89%
COC(=O)Nc1nc2ccc(Oc3ccc(NC(=O)Nc4cc(C(F)(F)F)ccc4F)cc3)cc2s1.Cl [GW693917A] 90%
COc1cc(N2CCN(C(C)C)CC2)ccc1Nc1nc(Nc2ccc(F)cc2C(=O)NC[C@@H](O)CO)c2cc[nH]c2n1 [GSK1392956A] 89%
COc1cc2ncn(-c3cc(O[C@H](C)c4ccccc4Cl)c(C(N)=O)s3)c2cc1OC [GSK237701A] 98%
Cl.c1ccc(Cc2nc3ccc(Nc4ncnc5ccccc45)cc3[nH]2)cc1 [GR269666A] 100%
COc1cc(C)c(N(C)C(=O)CN(C)C)cc1Nc1nc(Nc2cccc(F)c2C(N)=O)c2cc[nH]c2n1 [GSK2219385] 95%
NS(=O)(=O)c1ccc(N/N=C2\C(=O)Nc3ccc(C(=O)NCCc4c[nH]cn4)cc32)cc1 [GW300660X] 99%
CCS(=O)(=O)c1ccc(OC)c(Nc2ncc(-c3cccc(F)c3)o2)c1 [GW621970X] 61%
CN(C)CCNC(=O)Nc1ccc(N(C)c2ccnc(Nc3ccc(CS(C)(=O)=O)cc3)n2)cc1.Cl [GW830900A] 80%
COc1cc(/C=N/Nc2ncnc3[nH]ncc23)ccc1O [GW578748X] 61%
COc1ccc2cc(-c3c(-c4ccncc4)nc(-c4ccc(S(C)(=O)=O)cc4C)n3C)ccc2c1 [SB-633825] 81%
COc1ccc(COc2ccc(Cc3cnc(N)nc3N)cc2OC)cc1 [GW632580X] 95%
COc1cccc(-n2ncc3c(N/N=C/c4ccncc4)ncnc32)c1 [GW784752X] 99%
CN(C)c1cc2c(Nc3ccc4c(cnn4Cc4ccccc4)c3)ncnc2cn1 [GW282974X] 100%
Cc1cc(O)cc(C)c1/C=C/c1cncc(C(N)=O)c1 [GW435821X] 100%
NS(=O)(=O)c1ccc(N/N=C2\C(=O)Nc3ccc(-c4cnco4)cc32)cc1 [GW276655] 90%
O=C(Nc1n[nH]c2nc(-c3ccc(O)cc3)c(Br)cc12)C1CC1 [SB-725317] 89%
NS(=O)(=O)c1ccc(Nc2ncc(-c3ccccc3)o2)cc1 [GW572399X] 100%
Cl.O=C(O[C@H]1CN[C@H](C#Cc2cc3ncnc(Nc4ccc5c(cnn5Cc5ccccc5)c4)c3s2)C1)N1CCOCC1 [GSK200398A] 96%
COc1ccccc1-c1cc(/C=C2\C(=O)Nc3ncc(Br)cc32)cc(Br)c1O [GW442130X] 85%
CC1=C(C(=O)Nc2ccc3[nH]ncc3c2)C(c2ccc(Cl)c(Cl)c2)CC(=O)N1 (stereo not shown) [GSK299115A] 100%
COc1cc2ncnc(Nc3ccc4c(cnn4Cc4ccccc4)c3)c2cc1OC.Cl [GW282449A] 100%
O=C1Nc2ccc(C(=O)c3ccco3)cc2C1=Cc1cc(Cl)c(O)c(Cl)c1 [GW406108X] 64%
CC(C)COC(=O)c1ccc2c(c1)/C(=C/Nc1ccc(S(N)(=O)=O)cc1)C(=O)N2 [GW416981X] 100%
Cl.O=S1CCN(Cc2ccc(-c3ccc4ncnc(Nc5ccc(OCc6ccccc6)c(F)c5)c4c3)o2)CC1 [GW576924A] 100%
CCn1c(-c2nonc2N)nc2c(C#CC(C)(C)O)nc(OCCNC)cc21.Cl [GSK949675] 88%
COc1cc(C=NNc2ncnc3c2cnn3-c2ccccc2)ccc1O [GW513184X] 72%
Cl.O=C(Nc1ccc(Oc2ccc3[nH]c(NC(=O)c4ccccc4)nc3c2)cc1)Nc1cc(C(F)(F)F)ccc1F [GW709042A] 86%
Nc1ncnc2occ(-c3ccc(NC(=O)Nc4cc(C(F)(F)F)ccc4F)cc3)c12 [GW770249X] 100%
NS(=O)(=O)c1ccc(N/N=C2\C(=O)Nc3ccc(C(=O)NCc4ccncc4)cc32)cc1 [GW300657X] 96%
C/C(Nc1ccc(S(N)(=O)=O)cc1)=C1/C(=O)Nc2ccccc21 [GW335962X] 91%
C[C@@H](Oc1cc(-n2cnc3ccc(OC4CCN(C)CC4)cc32)sc1C(N)=O)c1ccccc1Cl [GSK579289A] 94%
COc1ccc2[nH]c3c4[nH]c5ccc(OC)cc5c4c4c(c3c2c1)C(=O)NC4=O [GW296115X] 76%
CN1CCN(C(=O)c2ccc(NC(=O)Nc3ccc(N(C)c4ccnc(Nc5ccc(CS(C)(=O)=O)cc5)n4)cc3)cc2)CC1.Cl [GW830263A] 52%
CCc1ccc(Oc2nccc(-c3c(-c4ccc(F)cc4)ncn3C3CCNCC3)n2)cc1 [SB-242719] 88%
NS(=O)(=O)c1ccc(N/N=C2\C(=O)Nc3ccc(Cl)cc32)cc1 [GW280670X] 100%
